High-throughput results deposited in PubChem BioAssay by National Center for Advancing Translational Sciences (NCATS).
Shown are actives, neighbours in structure and some others; about 1.1% of the full set was active somewhere.
Vaccinia mCherry: inhibitors of vaccinia virus infection (mCherry reporter signal). Vaccinia virus mCherry reporter infection, fluorescence. Potency, µM (highest dose often 36.5 µM), actives largely listed as inhibitors. hit rate 0.63% among 310,000; calls by dose curve; tested in A549 cells; also: nearly all actives have a fitted effect of over 35% in size
Vaccinia Venus: inhibitors of vaccinia virus (Venus reporter) | Vaccinia virus Venus reporter expression, fluorescence | Potency, µM (highest dose often 36.5 µM), usual class: inhibitors | hit rate 0.46% among 330,000; calls by dose curve; tested in A549 cells; also: nearly all actives have a fitted effect of over 30% in size
AmpC detergent: AmpC beta-lactamase inhibition with detergent present; hit rate 0.041% among 370,000; Potency, µM (doses to about 114 µM), most hits filed as inhibitors; AmpC hydrolysis of nitrocefin, absorbance 480 nm, 0.01% Triton; P00811; also: nearly all actives have a fitted effect of over 25% in size
Target sequence (P00811 whole entry, looked up): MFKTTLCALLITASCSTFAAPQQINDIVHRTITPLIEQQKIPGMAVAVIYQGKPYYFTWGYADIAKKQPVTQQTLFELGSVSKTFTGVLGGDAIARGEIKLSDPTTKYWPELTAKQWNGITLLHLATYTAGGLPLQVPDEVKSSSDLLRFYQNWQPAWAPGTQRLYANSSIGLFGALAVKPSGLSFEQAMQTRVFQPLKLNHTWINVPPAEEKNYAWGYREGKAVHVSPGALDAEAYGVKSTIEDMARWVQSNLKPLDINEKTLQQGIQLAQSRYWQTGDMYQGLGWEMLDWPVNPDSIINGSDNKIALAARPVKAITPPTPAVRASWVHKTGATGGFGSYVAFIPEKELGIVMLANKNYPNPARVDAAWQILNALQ
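AmpC (5.3 nM in the dispensed reagent) in 20 mM phosphate pH 7.0 with 0.01% (detergent screen) or 0.0001% Triton X-100 was preincubated with compounds for 15 min at room temperature. Nitrocefin was then added from an 800 uM solution, and hydrolysis was followed at 480 nm.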
AmpC no deterg: inhibitors of E. coli AmpC beta-lactamase without detergent | P00811 | AmpC nitrocefin hydrolysis, absorbance 480 nm, 0.0001% Triton | Potency, µM (top dose mostly 57.1 µM), usual class: inhibitors | hit rate 0.52% among 330,000; also: nearly all actives have a fitted effect of over 20% in size
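AmpC (5.3 nM in the dispensed reagent) in 20 mM phosphate pH 7.0 with 0.01% (detergent screen) or 0.0001% Triton X-100 was preincubated with compounds for 15 min at room temperature. Nitrocefin was then added from an 800 uM solution, and hydrolysis was followed at 480 nm.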
A number is an active result; – = inactive; ? = inconclusive; · = not tested or not shown; ! = not confirmed by another sample; [ ] = another dose, or the depositor's remark. Unless noted, calls follow the shape of the dose curve; as a rule, active = well fitted curve in the direction sought with a large enough effect; inconclusive = small, poorly fitted or top-dose-only effect, or another doubt; inactive = no such curve, though single readings can be large; an effect the other way counts as inactive or inconclusive.

SMILES	Vaccinia mCherry	Vaccinia Venus	AmpC detergent	AmpC no deterg
O=C1C=C(O)c2ccccc2C1=O	–	–	·	·
Cc1onc(-c2ccccc2)c1C(=O)NC(=S)NNC(=O)c1cc(-c2ccc(F)cc2)n[nH]1	–[7.34 µM]	–[7.34 µM]	–	2µM
C/C(CC1CC(C)OC1=O)=N\NC(N)=S (stereo unspecified)	·	·	–	–
Cn1c(=O)c(Cc2ccccc2)c(O)c2ccccc21	·	·	–	–
COC(=O)c1cccc(-c2cc(Cl)c3c(c2)CC(CNC(=O)c2cccnc2)O3)c1 (stereo unspecified)	–	–	·	·
Fc1ccc(/C=C2\CCCC3=C2NC(=S)NC3c2ccc(F)cc2)cc1 (stereo unspecified)	·	·	–	14µM
Cc1ccc(C(=O)NC(=S)Nc2ccc(-c3ccc(CO)o3)cc2)cc1	–	–	–	25µM
NC1=NC[C@@H](Cc2ccc(O)cc2)N1CCc1cc(C(F)(F)F)cc(C(F)(F)F)c1	–	–	–	–
Cc1ccc(C(=O)N/N=C/c2ccc([N+](=O)[O-])s2)cc1	–[1.46 µM]	?	–	–
COCc1c(C(=O)NC2CCCCC2)cnn1-c1nccc(-c2cc(C)sc2C)n1	–	–	·	·
C=C1CCC[C@]2(C)C[C@H]3OC(=O)C(CNCC(OC)OC)[C@H]3CC12 (stereo partly specified)	4.5µM	?	–	–
COC(=O)c1c(NC(=O)C2CC2)sc2c1CCCC2	–	–	?	45µM
Cn1nccc1C(=O)N/N=C/c1c(O)ccc2ccccc12	·	·	–	–
Cc1nnc(N2CCN(C(=O)Nc3cc(F)ccc3F)CC2)c2nn(-c3ccc(Cl)cc3)c(C)c12	11µM	?	–	·
O=C(COC(=O)c1ccccc1Oc1ccccc1)Nc1ccc(Br)cc1	–	–	·	·
O=C(O[C@H]1[C@H](Cc2ccccc2)NS(=O)(=O)[C@H]2C[C@@H]3C=C[C@]12O3)c1ccccc1Br	–	–	·	·
C=CC[C@H](CC(=O)N(CCO)Cc1ccccc1)C(=O)N[C@@H](COC(=O)[C@@H](CC=C)Cc1ccc(F)cc1)Cc1c[nH]c2ccccc12	11.2µM	10µM	·	–
COc1ccccc1Nc1nn2c(=O)c3ccc(C(=O)NCCC4=CCCCC4)cc3nc2s1	8.9µM	7.9µM	–	·
O=C(NCc1ccccn1)c1ccc(Cn2cc(Br)cn2)o1	–	–	–	?
COc1ccc2[nH]c3c(c2c1)CCN1C(=O)C(CC(=O)NCC24CC5CC(CC(C5)C2)C4)C[C@H](C(=O)N2CCOCC2)[C@@]31C (stereo partly specified)	?	?	·	–
COc1ccc(C)c2sc(NC(=O)C3=COCCO3)nc12	·	·	?	40µM
CCOC(=O)COc1cc(-n2c(=S)[nH]c3ccccc3c2=O)c(Cl)cc1Cl	–	–	?	18µM
O=c1nc(N/N=C/c2ccccn2)cn[nH]1	3.98µM	?	–	–
Nc1nc(N)c2cc(Sc3ccc(Cl)cc3)ccc2n1	?	6.31µM	·	·
COC1=C(C)C(=O)C2=C(C1=O)C1C3CC4=C(C(=O)C(OC)=C(C)C4=O)C(CNC(=O)C(C)=O)N3C(C#N)C(C2)N1C (stereo unspecified)	?	1µM	·	·
SMILES	Vaccinia mCherry	Vaccinia Venus	AmpC detergent	AmpC no deterg
C=C1C(=O)O[C@@H]2C[C@@H](C)[C@@H]3C=CC(=O)[C@@]3(C)[C@@H](OC(C)=O)[C@H]12	11µM	7.9µM	–	–
Cc1csc(C(=O)O)c1-n1cccc1	·	·	–	0.282µM
NC(Cc1ccc(C(F)(F)F)cc1)c1csc(NC(=O)Nc2ccccc2Cc2ccccc2)n1 (stereo unspecified)	11µM	13µM	·	·
CCOC(=O)N1CCN(C(=O)CSc2nnc(-c3ccc(C)c(C)c3)o2)CC1	10µM	?	?	–
Cc1ccc(C(=O)Nc2cccc(-c3nc(CNC(=O)c4cccc(N(C)C)c4)c(C)o3)c2)s1	–	–	·	·
O=C(O[C@H]1[C@H](Cc2ccccc2)NS(=O)(=O)[C@H]2CC3C=C[C@]12O3)c1ccc(Br)cc1	–	–	·	·
C(=N\Nc1ncnc2sc3c(c12)CCC3)/c1ccncc1	11.2µM	10µM	?	–
Nn1cnnc1N/N=C/c1ccc(Cl)cc1Cl	8.91µM	?	–	–
N#CCC(=O)Nc1ccc(C(=O)OCC(=O)Nc2cccc3ccccc23)cc1	–	–	·	·
O=C(CCc1ccccc1)NC1(Cc2ccccc2)CCN(CCc2cccs2)C1=O (stereo unspecified)	–	–	–	–
CC(=O)NC(c1ccc(N(C)C)cc1)c1cc(Cl)c2cccnc2c1O (stereo unspecified)	3.16µM	?	·	·
CCCCOc1ccc(C(=O)NNC(=S)NC(=O)CC)cc1	–	–	–	–
COc1cc(-c2cccc(Cl)c2)cc2c1OCCN(C(=O)CCn1ccc(C)n1)C2	–	–	·	·
CCOC(=O)Nc1ccc2c(c1)C(=NNC(N)=S)c1ccccc1-2	11.2µM	15.8µM	·	·
